ChEMBL document CHEMBL2218924, “A broad activity screen in support of a chemogenomic map for kinase signalling research and drug discovery” (Biochem J, 2013)

Legend:
[1] = target: Protein kinase C alpha type (Homo sapiens) (UniProt P17252); conditions: at 1 µM
[2] = target: Protein kinase C alpha type (Homo sapiens) (UniProt P17252); conditions: at 10 µM
[3] = target: Protein kinase C beta type (Homo sapiens) (UniProt P05771); conditions: at 1 µM
[4] = target: Protein kinase C beta type (Homo sapiens) (UniProt P05771); conditions: at 10 µM
[5] = target: Protein kinase C beta type (Homo sapiens) (UniProt P05771); conditions: at 1 µM; remark: listed apart in the source
[6] = target: Protein kinase C beta type (Homo sapiens) (UniProt P05771); conditions: at 10 µM; remark: listed apart in the source
[7] = target: Protein kinase C gamma type (Homo sapiens) (UniProt P05129); conditions: at 1 µM
[8] = target: Protein kinase C gamma type (Homo sapiens) (UniProt P05129); conditions: at 10 µM
[9] = target: Protein kinase C delta type (Homo sapiens) (UniProt Q05655); conditions: at 1 µM
[10] = target: Protein kinase C delta type (Homo sapiens) (UniProt Q05655); conditions: at 10 µM
[11] = target: T1, Protein kinase C epsilon type (Homo sapiens) (UniProt Q02156); conditions: at 1 µM
T1 sequence (whole entry): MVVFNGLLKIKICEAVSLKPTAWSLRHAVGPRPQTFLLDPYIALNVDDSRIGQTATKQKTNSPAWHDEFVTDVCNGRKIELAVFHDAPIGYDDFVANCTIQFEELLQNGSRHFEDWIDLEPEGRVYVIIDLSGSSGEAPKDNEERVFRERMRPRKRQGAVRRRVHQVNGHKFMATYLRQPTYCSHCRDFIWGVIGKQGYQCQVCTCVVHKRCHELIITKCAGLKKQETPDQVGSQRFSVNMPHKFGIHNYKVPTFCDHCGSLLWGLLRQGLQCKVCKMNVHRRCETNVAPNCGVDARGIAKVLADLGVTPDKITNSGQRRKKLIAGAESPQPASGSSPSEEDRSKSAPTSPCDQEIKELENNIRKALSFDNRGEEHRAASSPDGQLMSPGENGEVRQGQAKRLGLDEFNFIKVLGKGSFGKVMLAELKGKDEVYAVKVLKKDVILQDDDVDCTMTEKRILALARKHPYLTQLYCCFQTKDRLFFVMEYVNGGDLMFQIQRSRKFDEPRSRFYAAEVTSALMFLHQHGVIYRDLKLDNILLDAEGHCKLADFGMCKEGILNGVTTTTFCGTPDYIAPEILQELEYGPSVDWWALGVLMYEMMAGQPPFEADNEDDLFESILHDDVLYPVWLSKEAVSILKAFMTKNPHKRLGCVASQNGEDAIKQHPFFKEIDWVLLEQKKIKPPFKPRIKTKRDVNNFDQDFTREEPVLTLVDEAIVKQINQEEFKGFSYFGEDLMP

[12] = target: T1, Protein kinase C epsilon type (Homo sapiens); conditions: at 10 µM

Protein kinase C delta type (Homo sapiens), sequence (Q05655 whole entry, looked up): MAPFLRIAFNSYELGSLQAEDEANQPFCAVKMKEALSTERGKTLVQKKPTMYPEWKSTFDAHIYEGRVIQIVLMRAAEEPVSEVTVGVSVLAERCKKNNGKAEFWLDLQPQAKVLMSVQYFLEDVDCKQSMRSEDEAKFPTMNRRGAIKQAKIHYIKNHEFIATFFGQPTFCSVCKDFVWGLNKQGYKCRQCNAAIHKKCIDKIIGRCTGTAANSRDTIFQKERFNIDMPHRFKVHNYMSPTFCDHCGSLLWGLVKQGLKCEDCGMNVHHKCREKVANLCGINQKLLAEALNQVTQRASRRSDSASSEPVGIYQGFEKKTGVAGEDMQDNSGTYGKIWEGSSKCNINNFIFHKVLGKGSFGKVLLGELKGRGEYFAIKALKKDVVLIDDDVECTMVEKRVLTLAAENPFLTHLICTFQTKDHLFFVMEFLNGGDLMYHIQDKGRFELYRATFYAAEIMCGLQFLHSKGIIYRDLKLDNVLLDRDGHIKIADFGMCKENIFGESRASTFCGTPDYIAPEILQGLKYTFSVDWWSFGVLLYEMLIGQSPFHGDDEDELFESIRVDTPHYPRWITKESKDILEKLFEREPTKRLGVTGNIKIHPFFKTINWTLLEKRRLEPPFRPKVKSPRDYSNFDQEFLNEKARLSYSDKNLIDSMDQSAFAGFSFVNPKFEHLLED
Protein kinase C beta type (Homo sapiens), sequence (P05771 2-671 limits assumed): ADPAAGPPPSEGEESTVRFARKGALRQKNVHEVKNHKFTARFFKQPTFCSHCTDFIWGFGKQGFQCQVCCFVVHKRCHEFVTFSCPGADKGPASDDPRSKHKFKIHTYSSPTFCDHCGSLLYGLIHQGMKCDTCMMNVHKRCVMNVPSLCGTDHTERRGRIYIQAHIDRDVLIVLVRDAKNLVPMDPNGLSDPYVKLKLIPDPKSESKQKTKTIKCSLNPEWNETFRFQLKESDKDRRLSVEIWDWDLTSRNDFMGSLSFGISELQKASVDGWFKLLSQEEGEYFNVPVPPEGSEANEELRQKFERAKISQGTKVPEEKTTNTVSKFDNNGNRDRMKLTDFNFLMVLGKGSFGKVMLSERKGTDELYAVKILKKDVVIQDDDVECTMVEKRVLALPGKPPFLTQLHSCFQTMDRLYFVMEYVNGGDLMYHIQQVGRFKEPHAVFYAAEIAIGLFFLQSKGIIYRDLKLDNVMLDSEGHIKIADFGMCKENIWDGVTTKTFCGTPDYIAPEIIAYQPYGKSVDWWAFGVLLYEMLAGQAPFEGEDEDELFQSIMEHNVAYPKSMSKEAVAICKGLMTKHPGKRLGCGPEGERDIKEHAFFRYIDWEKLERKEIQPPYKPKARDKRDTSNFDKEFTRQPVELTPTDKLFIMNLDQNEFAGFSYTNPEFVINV

SMILES | residual activity [1] [%] | residual activity [2] [%] | residual activity [3] [%] | residual activity [4] [%] | residual activity [5] [%] | residual activity [6] [%] | residual activity [7] [%] | residual activity [8] [%] | residual activity [9] [%] | residual activity [10] [%] | residual activity [11] [%] | residual activity [12] [%]
O=C1NC(=O)/C(=C\c2ccc3nccnc3c2)S1 | 108 | 88 | 124 | 121 | 101 | 100 | 109 | 83 | 99 | 81 | 105 | 95
CC(=O)c1ccc(N2CCOCC2)cc1O | 101 | 102 | 107 | 101 | 100 | 93 | 109 | 108 | 101 | 103 | 91 | 82
COc1cccc(-c2cc(=O)c3ccccc3o2)c1N | 113 | 104 | 106 | 105 | 121 | 108 | 107 | 119 | 113 | 113 | 106 | 100
Cc1nc2cc3nc(-c4cccs4)cnc3cc2n1C | 111 | 96 | 107 | 105 | 99 | 99 | 110 | 104 | 98 | 106 | 104 | 89
CNc1cc2c(Nc3cccc(Br)c3)ncnc2cn1 | 106 | 95 | 118 | 105 | 104 | 103 | 109 | 94 | 104 | 105 | 96 | 99
Nc1n[nH]c2nnc(-c3c(-c4ccccc4)nn4ccccc34)cc12 | 97 | 91 | 99 | 96 | 102 | 93 | 98 | 98 | 22 | 4 | 101 | 41
O=c1c2ccccc2[nH]c(=S)n1CCN1CCC(=C(c2ccc(F)cc2)c2ccc(F)cc2)CC1 | 108 | 105 | 109 | 109 | 101 | 104 | 116 | 117 | 101 | 97 | 91 | 93
CC(=O)O/N=C1\C(=C2\C(=O)Nc3cc(Br)ccc32)Nc2ccccc21 | 105 | 101 | 122 | 122 | 105 | 94 | 97 | 109 | 98 | 108 | 107 | 93
O=C(Nc1cccc(Nc2cc(Nc3cccc(C(F)(F)F)c3)ncn2)c1)C1CC1 | 102 | 101 | 105 | 104 | 98 | 97 | 112 | 106 | 93 | 94 | 90 | 97
O=c1cc(-c2cccc3c2Sc2ccccc2S3)oc(N2CCOCC2)c1 | 95 | 86 | 102 | 100 | 104 | 101 | 99 | 95 | 100 | 104 | 91 | 94
CO[C@H]1C[C@@H]2CC[C@@H](C)[C@@](O)(O2)C(=O)C(=O)N2CCCC[C@H]2C(=O)O[C@H]([C@H](C)C[C@@H]2CC[C@@H](O)[C@H](OC)C2)CC(=O)[C@H](C)/C=C(\C)[C@@H](O)[C@@H](OC)C(=O)[C@H](C)C[C@H](C)/C=C/C=C/C=C/1C | 99 | 99 | 107 | 106 | 105 | 103 | 105 | 98 | 98 | 99 | 81 | 82
COc1cc2ncnc(Nc3ccc(Oc4ccccc4)cc3)c2cc1OC | 91 | 96 | 120 | 126 | 104 | 104 | 105 | 97 | 103 | 107 | 85 | 89
CCN(CC)CCCCN1c2ccccc2Oc2ccc(Cl)cc21 | 112 | 107 | 105 | 98 | 103 | 95 | 117 | 108 | 107 | 111 | 84 | 99
NC(=O)c1ccc2[nH]c(-c3ccc(Oc4ccc(Cl)cc4)cc3)nc2c1 | 99 | 90 | 111 | 93 | 95 | 100 | 90 | 108 | 104 | 107 | 95 | 85
Cc1ccc(NC2=CC(=O)c3sc(C)nc3C2=O)cc1 | 106 | 105 | 98 | 88 | 112 | 101 | 102 | 108 | 103 | 102 | 87 | 94
Oc1c2ccccc2c2c3c(cccc13)N=N2 | 98 | 73 | 102 | 104 | 108 | 102 | 73 | 30 | 99 | 71 | 101 | 84
